Screens: PubChem, National Center for Advancing Translational Sciences (NCATS)
Shown are actives, neighbours in structure and some others; about 1.3% of the full set was active somewhere.
SARS PLpro yeast: qHTS of Yeast-based Assay for SARS-CoV PLP; S. cerevisiae expressing SARS-CoV PLpro, growth rescue; Potency, µM (doses to about 32.9 µM), for the others: at the top dose activity, positive = growth rescue, usual class: activators; 330,000 compounds, 0.19% hits; calls by dose curve; note: 0% is about no effect; nearly all actives have a fitted effect of over 55% in size
AmpC no deterg: qHTS Inhibitors of AmpC Beta-Lactamase (assay without detergent); Potency, µM (highest dose often 57.1 µM), inactives show top-dose activity change, negative = inhibition, usual class: inhibitors; 330,000 compounds, 0.52% hits; AID 485341, 2010; P00811; AmpC nitrocefin hydrolysis, absorbance 480 nm, 0.0001% Triton;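 note: plate controls were no compound for no effect and no enzyme for full effect; nearly all actives have a fitted effect of over 20% in size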
Target sequence (P00811 whole entry, looked up): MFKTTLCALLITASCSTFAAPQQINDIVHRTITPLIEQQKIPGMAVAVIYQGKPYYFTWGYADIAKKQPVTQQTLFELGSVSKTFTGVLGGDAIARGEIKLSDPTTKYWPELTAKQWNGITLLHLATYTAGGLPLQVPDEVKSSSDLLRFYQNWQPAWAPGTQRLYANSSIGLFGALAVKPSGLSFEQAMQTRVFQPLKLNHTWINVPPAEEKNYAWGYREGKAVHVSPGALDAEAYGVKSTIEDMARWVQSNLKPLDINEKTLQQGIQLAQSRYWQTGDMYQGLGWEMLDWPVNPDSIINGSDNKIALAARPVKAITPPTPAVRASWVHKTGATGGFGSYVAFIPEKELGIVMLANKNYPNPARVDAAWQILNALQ
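AmpC (5.3 nM in the dispensed reagent) in 20 mM phosphate pH 7.0 with 0.01% (detergent screen) or 0.0001% Triton X-100 was preincubated with compounds for 15 min at room temperature. Nitrocefin was then added from an 800 uM solution, and hydrolysis was followed at 480 nm.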
Vaccinia mCherry: qHTS for Stage-Specific Inhibitors of Vaccinia Orthopoxvirus: mCherry Reporter Primary qHTS | Vaccinia virus mCherry reporter infection, fluorescence | Potency, µM (highest dose often 36.5 µM), inactives show at the highest dose activity change, negative = inhibition, actives largely listed as inhibitors | 310,000 compounds, 0.63% hits | AID 720579, 2013; calls by dose curve; tested in A549 cells; note: % is set by controls: 0 for no effect and ±100 for the full control effect; nearly all actives have a fitted effect of over 35% in size
Vaccinia Venus: qHTS for Stage-Specific Inhibitors of Vaccinia Orthopoxvirus: Venus Reporter Primary qHTS | Vaccinia virus Venus reporter expression, fluorescence | Potency, µM (series often up to 36.5 µM), for inactives: at the top dose activity change, negative = inhibition, usual class: inhibitors | AID 720580, 2013 | 330,000 compounds, 0.46% hits; calls by dose curve; tested in A549 cells; note: % is set by controls: 0 for no effect and ±100 for the full control effect; nearly all actives have a fitted effect of over 30% in size
AmpC inh detg: qHTS Inhibitors of AmpC Beta-Lactamase (assay with detergent); 370,000 compounds, 0.041% hits; AmpC hydrolysis of nitrocefin, absorbance 480 nm, 0.01% Triton; Potency, µM (doses to about 114 µM), for the others: top-dose activity change, negative = inhibition, hits mostly inhibitors;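 note: 0% = no-compound wells and -100% = no-enzyme wells; nearly all actives have a fitted effect of over 25% in size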
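20 mM phosphate pH 7.0 + 0.01% (detergent screen) or 0.0001% Triton X-100; 5.3 nM AmpC reagent; cpd preinc 15 min RT; nitrocefin (800 uM stock) to start; A480 q20 s × 4 min; Activity was normalised to no-enzyme and no-compound control wells.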
Numbers without * were called inactive; i = inactive; ? = inconclusive; . = not tested or not shown; ! = a repeat was not active. Unless noted, calls come from the whole dose curve; as a rule, active = well fitted curve in the direction sought with a large enough effect; inconclusive = small, poorly fitted or top-dose-only effect, or another doubt; inactive = no such curve, though single readings can be large; an effect the other way counts as inactive or inconclusive. Potency is the fitted concentration of half-maximal effect.

SMILES | SARS PLpro yeast | AmpC no deterg | Vaccinia mCherry | Vaccinia Venus | AmpC inh detg
CCOC(=O)C(C)C(C)=O (configuration not stated) | -1% | -3% | 0.32µM* | ? | -2%
O=C(Cc1cccs1)Nc1cccc(-c2nc3cc4ccccc4cc3[nH]2)c1 | -53% | -39% | ? | 10µM* | -2%
COc1ccc2cc(CCNC(=O)c3ccc4c(c3)OCO4)c(=O)[nH]c2c1 | 1% | 2.8µM* | i | -23% | ?
COc1cccc(/C(O)=C/c2nc3ccc(C(=O)NCCc4ccc(Cl)cc4)cc3[nH]c2=O)c1 | -21% | -24% | -24% | -20% | -1%
N#CCC(=O)Nc1ccc(C(=O)OCC(=O)Nc2ccc3ccccc3c2)cc1 | -3% | 20µM* | -24% | -2% | 4%
Cc1ccccc1C(=O)N1CCc2c(cnc(C)c2CNC(=O)c2ccc3c(c2)OCO3)C1 | . | . | 1% | 0% | .
CC(C)c1ccc(NC(=O)CSc2nc(=O)[nH]c3c2CCCC3)cc1 | 4% | 35µM* | -9% | -16% | -15%
CCCCCn1c(Sc2ncccn2)nc2c1c(=O)[nH]c(=O)n2C | 11% | -1% | . | -1% | -14%
Oc1c(C(c2cccs2)N2CCN(c3ccccc3)CC2)ccc2cccnc12 (configuration not stated) | . | . | . | . | -2%
CN(CC(=O)Nc1ccc(Cl)c(C(F)(F)F)c1)C(=O)/C=C/c1ccco1 | -19% | -13% | ? | -27% | -9%
CC(C)C[C@@H]1NC(=O)[C@H](Cc2ccc(O)cc2)NC(=O)c2cc([N+](=O)[O-])cc(I)c2NCCC[C@@H](C(N)=O)NC1=O | 13% | 4µM* | -13% | -5% | ?
COc1cccc(Cn2cnc3c(N)c(C)c(C)cc32)c1 | 2% | 11% | i | -15% | -13%
CN(Cc1cnc2nc(N)nc(N)c2n1)c1ccc(C(=O)NC(CCC(=O)O)C(=O)O)c2ccccc12 (configuration not stated) | . | . | 3.2µM* | ? | .
O=C(Cc1cscn1)N1CCOc2ccc(CN3CCN(c4ccccn4)CC3)cc2C1 | . | . | -9% | -2% | .
O=C(C[N+]1(CCO)CCOCC1)c1cccs1 | . | . | -9% | -6% | .
CCSc1nc2ccccc2n1C(=O)/C=C/c1ccc(OC)c(OC)c1 | 7% | 90% | 28µM* | ? | -8%
O=C(NCCc1csc(-c2cccnc2)n1)c1cccc2ccccc12 | -9% | -15% | 0% | -13% | ?
Cc1cccc(C)c1NC(=O)COC(=O)c1c2c(nc3ccccc13)/C(=C\c1ccc3c(c1)OCO3)CCC2 | -4% | 28µM* | -1% | -13% | 3%
O=C(Nc1ccc(N2CCOCC2)cc1)c1ccc([N+](=O)[O-])o1 | 18% | -25% | 11µM* | ? | ?
O=c1c2ccccc2sn1-c1cccc(Cl)c1 | . | . | -9% | -27% | .
N#C/C(=N\Nc1cccc([N+](=O)[O-])c1)C(=O)c1ccc(Br)cc1 | -3% | ? | 1.8µM* | ? | -7%
Cc1c(C(=O)N2CCCCC2)sc2ncnc(NCCN(C)C)c12 | . | . | -6% | 0% | .
COc1ccccc1N1CCN(S(=O)(=O)CCNC(=O)COc2ccccc2F)CC1 | . | . | -18% | -9% | 17%
O=[N+]([O-])c1cccc2nc3ccccc3c(NCCCn3ccnc3[N+](=O)[O-])c12 | . | . | 2.8µM* | 1.4µM* | .
COC(=O)C1CCN(Cc2ccc3c(c2)CN(C(=O)c2ccc4nc(C)c(C)nc4c2)CCO3)CC1 | . | . | -12% | -2% | .
SMILES | SARS PLpro yeast | AmpC no deterg | Vaccinia mCherry | Vaccinia Venus | AmpC inh detg
O=C(CSc1nnc(-c2ccc(Br)cc2)o1)N1CCN(C(=O)c2ccco2)CC1 | -2% | 14% | 0.63µM* | 5µM* | ?
COc1ccc(Cl)cc1NC(=O)CN(C)S(=O)(=O)c1cccs1 | -1% | -14% | 17% | -14% | -3%
Cc1cnc(C)c(-c2cc(F)cc3c2OC(CNC(=O)c2cc(Cl)ccc2F)C3)n1 (configuration not stated) | . | . | -8% | -8% | .
NC(=S)N/N=C/c1ccc(-c2cccc([N+](=O)[O-])c2)o1 | 14% | -31% | 4.5µM* | 5µM* | -8%
COc1cccc(C2CC(c3cccc(OC)c3)n3nc(N)nc3N2)c1 (configuration not stated) | 2% | ? | -13% | -13% | ?
CC(C)CN(CCCNC(=O)CN1N=C(c2ccccc2)CCC1=O)CC(C)C | . | . | -5% | -8% | 8%
O=C(/C=C/c1ccccc1Cl)c1ccc(O)cc1 | -8% | -48% | ? | -23% | -9%
CC(C)Cc1nc2cc(NS(=O)(=O)N(C)C)cc(C(=O)N3CCc4ccccc4C3)c2n1C | . | . | -10% | 7% | .
COc1ccccc1N1CCN(C(=O)c2cc(C3CC3)on2)CC1 | 0% | 20µM* | -26% | -17% | ?
COCCCn1c(C(=O)Nc2ccc3c(c2)OCO3)cc2c(=O)n3cccc(C)c3nc21 | . | . | ? | 5µM* | .
COc1cccc(C2(CC(=O)N3CCC(c4nc5ccc(F)cc5[nH]4)CC3)CC(=O)N(C)C2=O)c1 (configuration not stated) | . | . | -3% | -2% | .
CCn1cc(CN2Cc3ccccc3OC(c3ccccc3OC)C2)c(C)n1 (configuration not stated) | . | . | -14% | -7% | .
Cc1nc2ccccc2nc1CN1CCOc2ccc(C3(O)CCN(c4ccccc4F)CC3)cc2C1 | . | . | -15% | -9% | .
Cn1c2cc(B(O)O)sc2c2cnn(Cc3ccc(F)cc3F)c(=O)c21 | -2% | 3.5µM* | . | . | 3.5µM*
CN(C)CCCNC(=O)/C(=C\c1ccc(-c2ccc(Br)cc2)o1)NC(=O)c1ccccc1 | 12% | 245% | 11µM* | 13µM* | ?
Cc1[nH]c2c(F)cccc2c1CC(=O)NCCN1Cc2ccccc2OC(C)C1 (configuration not stated) | . | . | -11% | -12% | .
NC(=S)N=Nc1c(O)n(CCCl)c2ccccc12 | 0% | -31% | ? | 1µM* | -5%
C(=C\c1sc(Nc2ccccc2)n[n+]1-c1ccccc1)/c1ccccc1 | . | . | ? | 8.9µM* | .
Cc1[nH]n2c(=O)cc(C(C)(C)C)nc2c1-c1ccccc1 | 1% | -22% | 10µM* | ? | 2%
CC12CC[C@H]3[C@@H](CCC4(O)C[C@H](O)CCC34/C=N/NC(=O)c3ccccc3Cl)C1(O)CCC2C1=CC(=O)OC1 (some centres not stated) | -3% | 84% | . | . | 2%
c1ccc(-c2nnnc3ccccc23)cc1 | 20% | -34% | -3% | -14% | ?
CCOc1cc(CNCCc2ccc(S(N)(=O)=O)cc2)ccc1OCc1ccc(Cl)cc1 | ? | 10% | . | 11µM* | ?
O=C(NCc1cc(C(F)(F)F)ccc1Cl)c1cccc2c1C(=O)c1ccc(N3CCOCC3)cc1S2(=O)=O | -3% | -17% | -28% | 10µM* | .
